# Sampled rows, rich in hits. Any-hit rate of the full collection: about 0.82%.
# VHR inh abs = VHR1 phosphatase inhibitors, primary screen, biochemical, absorbance, uHTS; recombinant VHR phosphatase, pNPP absorbance; inhibition, % at 13.3 µM; hit rate 0.52% among 290,000; AID 1654, 2009; Dual specificity protein phosphatase 3 (Homo sapiens), P51452; in the data active means inhibition above about 50%
# PrPC TRFRET = inhibitors of human cell surface prion protein PrPC, primary screen, cell-based, TR-FRET. inhibition, % at 13.8 µM. Major prion protein (Homo sapiens), P04156. TR-FRET read-out. hit rate 0.43% among 370,000. AID 720596, 2013; in the data active means inhibition above about 24%
# TcdB GH inh = TcdB glycohydrolase inhibitors, primary screen, biochemical, single point, plate reader; TcdB glycohydrolase enzymatic assay; inhibition, % at 9.99 µM; hit rate 0.24% among 350,000; in the data active means inhibition above about 10%
# PrPC TRFRET cf = confirmation of inhibitors of cell surface human prion protein, confirmation, cell-based, TR-FRET. shares compounds with PrPC TRFRET. cell surface PrPC level. inhibition, % at 13.8 µM. hit rate 65% among 1,500. AID 743200, 2013; in the data active means inhibition above about 25%
# LD9 tox = cytotoxicity in LD9 cells, cytotoxicity control for cell surface PrPc inhibitor project, cell-based, luminescence, high throughput. shares compounds with PrPC TRFRET. inhibition, % at 13.8 µM. AID 743201, 2013. luminescence viability. hit rate 29% among 1,500; in the data active means inhibition above about 9.5%
# Hits are given with their value; . = inactive; / = not tested or not shown.
SMILES,VHR inh abs,PrPC TRFRET,TcdB GH inh,PrPC TRFRET cf,LD9 tox
CCOc1cc(/C=C2\C(=O)N(CCC#N)N=C2C)ccc1OCC(N)=O,.,.,.,/,/
CCCC(=O)Nc1ccc2c(c1)C(=O)N(C)C[C@H](OC)[C@@H](C)CN(Cc1ccccc1F)[C@@H](C)CO2,/,/,.,/,/
C[C@H](CO)N1C[C@H](C)[C@@H](CN(C)S(=O)(=O)c2ccccc2)OCCCC[C@H](C)Oc2ccc(NS(=O)(=O)c3cccs3)cc2C1=O,/,/,.,/,/
CCCCCCCn1ccc(=N)cc1,.,.,/,/,/
O=C(CSc1ncnc2ccccc12)Nc1cccc(S(=O)(=O)N2CCOCC2)c1,.,68.0,.,65.6,.
Cc1cccc(-n2c(-c3ccco3)n[nH]c2=S)c1,.,31,/,33,.
COc1ccc2c3c(n(C)c2c1)[C@H](CO)N(CC1CCCCC1)CC31CCN(C(C)=O)CC1,/,/,.,/,/
COc1ccc2c3c([nH]c2c1)[C@@H](CO)N(CC1CC1)CC31CN(C(=O)Nc2cccc(F)c2)C1,/,/,.,/,/
CSc1ccccc1-c1cnc(NC(C)=O)cn1,/,.,.,/,/
CC/C=C/CC(=O)N[C@@H](c1ccccc1)[C@@H](O)C(=O)O[C@H]1C[C@@]2(O)[C@@H](OC(=O)c3ccccc3)C3[C@](C)(C(=O)[C@H](OC(C)=O)C(=C1C)C2(C)C)[C@@H](O)C[C@H]1OC[C@@]31OC(C)=O (some centres not stated),.,26,.,.,.
COc1cccc(C(NC(C)=O)c2ccc3cccnc3c2O)c1 (configuration not stated),.,41,.,33,44
CSCc1nc2scc(-c3ccccc3)c2c(=O)[nH]1,.,.,.,/,/
C[C@H]1CN([C@@H](C)CO)C(=O)c2cccc(NS(=O)(=O)c3cn(C)cn3)c2O[C@@H]1CN(C)C(=O)Nc1cccc2ccccc12,/,/,.,/,/
NCCNC(=O)c1c(O)c2cccc3c2n(c1=O)CCC3,.,.,.,/,/
COc1ccccc1CNC(=O)CCCc1cn(C)c2ccccc12,.,.,.,/,/
COc1ccccc1S(=O)(=O)N[C@H]1CC[C@@H](CC(=O)N2CCCCC2)O[C@H]1CO,/,/,.,/,/
CC1CC(C)CC(C)C(O)C(C#N)=CC=CCC(C2CCCC2C(=O)O)OC(=O)CC(O)C(C)C1 (configuration not stated),/,86.6,.,98.2,51.1
Nc1cccnc1S(=O)(=O)c1ccccc1,.,.,.,/,/
O=C(C[C@H]1CC[C@H]2[C@@H](COC[C@H](O)CN2Cc2ccc(F)cc2)O1)N1CCc2ccccc2C1,/,/,.,/,/
Cc1noc(C)c1NC(=O)N(C)C[C@@H]1Oc2ccc(NC(=O)CCN3CCOCC3)cc2CC(=O)N([C@@H](C)CO)C[C@@H]1C,/,/,.,/,/
COc1cccc(-c2ccc([C@@H]3[C@@H](CO)N(C(C)=O)C34CN(C(C)=O)C4)cc2)c1,/,/,.,/,/
CCC(=O)N1C[C@@H](O)COC[C@H]2O[C@H](CC(=O)N3CCCCC3)CC[C@@H]21,/,/,.,/,/
CC(C)CC(NC(=O)CCCNC(=O)CCC(=O)OC1O[C@H]2OC3(C)CC[C@H]4[C@H](C)CCC(C1C)C24OO3)C(=O)O (some centres not stated),.,28.0,.,37.8,19.6
O=C(NCc1cccnc1)c1c(O)c2cccc3c2n(c1=O)CCC3,.,31.9,.,38.7,.
Cc1cc(NC(=O)CCS(=O)(=O)c2nc(-c3ccccc3)cc(C(F)(F)F)n2)no1,.,.,/,/,/
SMILES,VHR inh abs,PrPC TRFRET,TcdB GH inh,PrPC TRFRET cf,LD9 tox
Cc1cc(C(=O)O)cc(S(=O)(=O)NNC(=O)c2cccs2)c1C,.,42.0,.,.,.
COC1=CC(=O)c2nc(Cl)ccc2C1=O,/,.,.,/,/
Cn1c(N2CCC(C(N)=O)CC2)nc2c1c(=O)n(Cc1cccc(Br)c1)c(=O)n2C,.,41.6,/,59.0,.
C[C@@H]1CN([C@@H](C)CO)C(=O)c2cc(NS(=O)(=O)c3cn(C)cn3)ccc2O[C@@H](C)CCCCO[C@H]1CN(C)C(=O)c1ccccc1,/,/,.,/,/
Cc1cc2cc(CNC(=O)c3ccc(Br)o3)ccc2n1C,.,.,.,/,/
CC1(Cc2cccc(F)c2)C(=O)Nc2ccc(S(=O)(=O)NC3CCCCC3)cc21 (configuration not stated),/,35.8,.,.,.
C[C@@H]1CCCCO[C@@H](CN(C)Cc2ccc3c(c2)OCO3)[C@@H](C)CN([C@H](C)CO)C(=O)c2cc(NC(=O)CCCCCC(=O)Nc3ccccc3N)ccc2O1,/,/,.,/,/
CCCC#Cc1cnc2c(c1)C(=O)N([C@H](C)CO)C[C@H](C)[C@@H](CN(C)C)O2,/,/,.,/,/
NC(=O)c1nnn(Cc2cc(Cl)c(C(=O)c3ccc(Cl)cc3)c(Cl)c2)c1N,/,35,.,28,.
COc1ccc(NC(=O)N(C)C[C@@H]2Oc3ccc(NC(=O)Nc4ccc(F)cc4)cc3CC(=O)N([C@H](C)CO)C[C@@H]2C)cc1,/,/,.,/,/
COc1ccc(CNC(=O)c2cc3c(=O)n4cccc(C)c4nc3n(CC3CCCO3)c2=N)cc1 (configuration not stated),.,.,.,/,/
Oc1ccc2ccc3[nH]cnc3c2c1,.,32.5,20.5,.,.
CCCc1c(-c2ccc(F)cc2F)ncn1Cc1ccccc1OC,/,25.4,.,.,.
O=C(Cc1ccccc1)N[C@H]1CC[C@H](CC(=O)N2CCOCC2)O[C@@H]1CO,/,/,.,/,/
O=C(C[C@@H]1CC[C@H](NC(=O)C2CCOCC2)[C@@H](CO)O1)NCC1CC1,/,/,.,/,/
Cc1ccc(S(=O)(=O)Nc2ccc3c(c2)C(=O)N([C@H](C)CO)C[C@@H](C)[C@@H](CN(C)CC2CCCCC2)OCCCC[C@@H](C)O3)cc1,/,/,.,/,/
CCSc1nc(COC(=O)NC)c(COC(=O)NC)n1C,/,.,.,/,/
COCCNC(=O)C1(C)CCCN(C(=O)c2ccccc2OC(F)(F)F)C1 (configuration not stated),/,.,.,/,/
C[C@@H]1CN([C@@H](C)CO)C(=O)c2cc(NS(=O)(=O)c3cccs3)ccc2O[C@@H]1CN(C)Cc1ccc(Cl)c(Cl)c1,/,/,.,/,/
CC1CC(N(C(=O)c2ccc(Cl)cc2)c2ccccc2)c2ccccc2N1C(=O)c1ccco1 (configuration not stated),.,24.5,/,.,.
C[C@@H]1CCCCO[C@H](CN(C)C(=O)Nc2ccc3c(c2)OCO3)[C@H](C)CN([C@@H](C)CO)C(=O)c2cc(NC(=O)Nc3ccccc3)ccc2O1,/,/,.,/,/
CCCNC(=O)[C@@H]1[C@@H](CO)[C@@H]2Cn3c(cccc3=O)[C@@H]2N1C(=O)C1CCCC1,/,/,.,/,/
COC(=O)[C@@H]1[C@@H](C(=O)OC)C2(c3ccccc3-c3ccccc32)N(c2ccc(Cl)cc2)N1C#N,.,.,.,/,/
CC1CC(C)C(=NNC(N)=O)C(C(O)CC2CCC(=O)NC2=O)C1 (configuration not stated),/,84,.,43,15
CCCCCCCCCCCCCCCC[N+](C)(C)CC,/,26,.,36,14
C[C@@H]1CN([C@@H](C)CO)C(=O)c2cc(NC(=O)Nc3ccc4c(c3)OCO4)ccc2O[C@H]1CN(C)Cc1ccncc1,/,/,.,/,/

# High-throughput results from PubChem BioAssay.
